PubChem BioAssay (NCATS)
Inconclusive results are not listed. Unmarked numbers belong to inactive results. Calls of active or inactive are those of the source. Calls come from the whole dose curve; as a rule, active = well fitted inhibition curve with a large enough effect; inconclusive = small, poorly fitted or top-dose-only effect; inactive = flat fitted curve, though single readings scatter. *1 amine or outer side, *2 acyl side, *3 side chain or, on linkers, in order; H or OH if unused. Where a SMILES comes first, the peptide text is derived from it. Bridges are numbered along the chain shown (N, C = ends). [ ]: non-standard residue; d: D form. The star is where a group is joined. ξ: configuration not given here. X10 = NC1=NCCC(C(N[*:1])C(=O)[*:2])N1; ΔAla(3-NHCONH2) = NC(=O)NC=C(N)C(=O)O; ξβ3hOrn = NCCCC(N)CC(=O)*; Dap = NC[CH](N)C(=O)O

These molecules were tested against Glutathione peroxidase 1 (Homo sapiens) (UniProt P07203) (assay: Primary qHTS Assay for Inhibitors of Recombinant Selenoprotein Glutathione Peroxidase 1 (GPX1) (AID 1845191; note: nearly all actives have a fitted effect of over 65% in size)). Conditions: recombinant GPX1, GR-coupled NADPH fluorescence, 15 min; series mostly up to 48.8 µM; activity, negative = inhibition: at the top concentration.
In short: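 10 nM GPX1 + cpd, 30 min RT; start w/ 1 mM GSH, 0.5 mM cumene hydroperoxide, 0.5 mM NADPH, 100 nM GR, 0.01% BSA; buffer 50 mM Tris-HCl pH 7.5, 2 mM EDTA, 150 mM NaCl; Fl 340/450, 0 & 15 min.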
% is set by controls: 0 for no effect and ±100 for the full control effect; potency is the fitted concentration of half-maximal effect.

Glutathione peroxidase 1 (Homo sapiens), sequence (P07203 whole entry, looked up): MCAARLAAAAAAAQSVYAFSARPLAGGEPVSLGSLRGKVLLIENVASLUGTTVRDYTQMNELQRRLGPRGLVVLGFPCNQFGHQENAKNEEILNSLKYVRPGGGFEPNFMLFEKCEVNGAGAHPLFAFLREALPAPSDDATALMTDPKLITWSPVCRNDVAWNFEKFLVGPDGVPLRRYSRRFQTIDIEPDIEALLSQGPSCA

Structure (SMILES) | activity, negative = inhibition | outcome | Potency
COC(=O)c1cc(Cl)ccc1NS(=O)(=O)C(F)(F)F | -12.9% | – | –
CN1C(=O)CC(C)(c2ccccc2)C1=O (configuration not stated) | – | inactive | –
O=C(COCCOCCOCC(=O)Nc1c(I)cc(I)c(C(=O)O)c1I)Nc1c(I)cc(I)c(C(=O)O)c1I | -0.689% | – | –
CC(=O)O[C@@H]1CC2C3CCc4cc(OC(=O)c5ccccc5)ccc4C3CCC2(C)[C@H]1OC(C)=O (some centres not stated) | 3.36% | – | –
CCN(CC)CC(=O)Nc1c(C)cccc1C(=O)OC | -9.23% | – | –
CN1C(CSCC(F)(F)F)Nc2cc(Cl)c(S(N)(=O)=O)cc2S1(=O)=O (configuration not stated) | -2.63% | – | –
CC(=O)OCC(=O)[C@@]1(O)[C@H](OC(C)=O)C[C@H]2[C@@H]3CCC4=CC(=O)C=C[C@]4(C)[C@@]3(F)[C@@H](O)C[C@@]21C | -11.3% | – | –
OC(CCCN1CCCCC1)(c1ccccc1)c1ccccc1 | -7.26% | – | –
C[C@]12CCC(=O)C=C1CC[C@@H]1[C@@H]2[C@@H](O)C[C@@]2(C)[C@H]1CC[C@]2(O)C(=O)COC(=O)CCC(=O)O | -13.8% | – | –
CN1CCCN(C(c2ccccc2)c2ccc(Cl)cc2)CC1 (configuration not stated) | -17.6% | – | –
CN(C)CCOC(c1ccccc1)c1ccc(Br)cc1 (configuration not stated) | -15.2% | – | –
N#C/C(=C1/SC[C@@H](c2ccc(Cl)cc2Cl)S1)n1ccnc1 | -9.36% | – | –
Cc1ccc2c(Cl)cc(Cl)c(O)c2n1 | 1.23% | – | –
NCCCC(N)CC(=O)NCC1NC(=O)C(CO)NC(=O)C(N)CNC(=O)C(C2CCN=C(N)N2)NC(=O)C(=CNC(N)=O)NC1=O (stereo not drawn) (H-[Dap]S[Dap](ξβ3hOrn)[ΔAla(3-NHCONH2)][X10]; lactam 1-C; configuration not given here) | – | inactive [at 0.4 µM] | –
CCOC(=O)Oc1ccc(CCNC(=O)[C@H](CCSC)NC(C)=O)cc1OC(=O)OCC | – | inactive | –
Cc1c(F)cc2c(=O)c(C(=O)O)cn3c2c1CCC3C (configuration not stated) | -1.89% | – | –
COc1c(N2C[C@@H]3CCCN[C@@H]3C2)c(F)cc2c(=O)c(C(=O)O)cn(C3CC3)c12 | – | – | 14.3 µM (active)
Cc1ccc(O)cc1 | -10.9% | – | –
Cc1oc(=O)oc1COC(=O)[C@@H]1N2C(=O)[C@@H](NC(=O)[C@H](N)c3ccccc3)[C@H]2SC1(C)C | 0.0932% | – | –

Structure (SMILES) | activity, negative = inhibition | outcome | Potency
CCCCOCCOC(=O)c1cccnc1 | -3.11% | – | –
NS(=O)(=O)c1ccc(N2CCCCS2(=O)=O)cc1 | 0.762% | – | –
Cc1ccc(Cl)c(OCC(O)CNC(C)(C)C)c1 (configuration not stated) | -15% | – | –
CC(=O)OCC(=O)[C@@]1(O)CCC2C3CCC4=CC(=O)CC[C@]4(C)C3[C@@H](O)C[C@@]21C (some centres not stated) | 0.576% | – | –
C[C@H]1C[C@@H]2[C@H]([C@@H](O)C[C@@]3(C)[C@H]2CC[C@]3(O)C(=O)CO)[C@@]2(C)C=CC(=O)C=C12 | – | – | inactive
CCOC(=O)NNc1nncc2ccccc12 | -8.73% | – | –
O=C(C1CCCCC1)N1CC(=O)N2CCCc3ccccc3C2C1 (configuration not stated) | 4.8% | – | –
CN(C)CCN(Cc1ccsc1)c1ccccn1 | – | inactive | –
CC(C)(C)C(O)/C=C/c1ccc2c(c1)OCO2 (configuration not stated) | 2.43% | – | –
CCOc1c(N2CCOCC2)cnn(C)c1=O | -8.78% | – | –
Cc1cccc(C)c1NC(=O)c1cc(S(N)(=O)=O)c(Cl)cc1O | – | inactive | –
CCCC(=O)O[C@]1(C(=O)CCl)[C@@H](C)C[C@H]2[C@@H]3CCC4=CC(=O)C=C[C@]4(C)[C@@]3(F)C(=O)C[C@@]21C | – | inactive | –
CCOC(=O)C1=C(C)NC(C)=C(C(=O)OCC)C1c1ccccc1/C=C/C(=O)OC(C)(C)C | -12.2% | – | –
C[C@@H]1C[C@H]2[C@@H]3CCC4=CC(=O)C=C[C@]4(C)[C@@]3(F)[C@@H](O)C[C@]2(C)[C@@]1(O)C(=O)COC(=O)c1ccncc1 | – | inactive | –
COc1ccc(-n2nc(CCC(=O)N(C)O)cc2-c2ccc(Cl)cc2)cc1 | – | inactive | –
CCCCCCCCCCCCCCCCCCNC(=O)OC1CCN(C(=O)OC[C@H](COC(=O)N(Cc2cccc[n+]2CC)C(=O)c2ccccc2OC)OC)CC1 | – | inactive | –
O=C(OCC(O)CO)c1ccccc1Nc1ccnc2c(C(F)(F)F)cccc12 (configuration not stated) | -4.99% | – | –
CCCCCC1Nc2cc(C(F)(F)F)c(S(N)(=O)=O)cc2S(=O)(=O)N1 (configuration not stated) | -29.2% | – | –
